Measurements taken from PubChem BioAssay (Tox21).
A number with no mark means an inactive call. Results filed as inconclusive are left out. Entries that show only a call come without a potency. Active and inactive are the calls of the source. Unless noted, calls come from the whole dose curve; as a rule, active = well fitted curve in the direction sought with a large enough effect in the repeat runs; inconclusive = weak or mixed curves; inactive = no such curve, though single readings can be large; an effect the other way counts as inactive or inconclusive.

Tests used:
[1] = qHTS assay to identify small molecule antagonists of the androgen receptor (AR) signaling pathway using the MDA cell line in the presence of 0.5 nM R1881 - cell viability counter screen (AID 1259242); note: nearly all actives have a fitted effect of over 45% in size; note: potency is the fitted concentration of half-maximal effect
Summary of the method: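 Fluorescence from CellTiter-Fluor, which reports protease activity of live cells, was read 30 min after reagent addition to MDA-kb2 cells that had been incubated 16 hr with compound and 0.5 nM R1881.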

[2] = qHTS assay to identify small molecule HDAC inhibitors (AID 1259364); note: nearly all actives have a fitted effect of over 45% in size; note: potency is the fitted concentration of half-maximal effect
Summary of the method: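 Endogenous HDAC class I/II activity was measured in wild-type HCT-116 cells by HDAC-Glo luminescence after 2 h compound treatment.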

[3] = qHTS assay to identify small molecule HDAC inhibitors - cell viability counter screen (AID 1259365); note: nearly all actives have a fitted effect of over 50% in size; note: potency is the fitted concentration of half-maximal effect
Summary of the method: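 HCT-116 wild-type, overnight attachment; 2hr drug exposure, 37C; CellTiter-Glo luminescent ATP readout after 30min RT.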

[4] = qHTS assay to identify small molecule antagonists of the sonic hedgehog signaling (Shh) pathway - cell viability counter screen (AID 1259367); note: nearly all actives have a fitted effect of over 55% in size; note: potency is the fitted concentration of half-maximal effect
Summary of the method: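 Cells: 3T3 Gli1-Luc, 2,000/well, 4 hr pre-incubation. Compounds in DMSO, then conditioned medium. Incubation 24 hr, 37C, 5% CO2. CellTiter-Fluor at 23 hr, 1 hr, fluorescence.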

[5] = molecular target: Estrogen receptor beta (Homo sapiens) (UniProt Q92731); test: qHTS assay to identify small molecule agonists of the estrogen receptor beta (ER-beta) signaling pathway (AID 1259377; active = well fitted activation curve with a large enough effect in the signal ratio in the repeat runs, not every such curve was filed as active; the % refers to the signal ratio)
Summary of the method: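 qHTS in ER-beta-UAS-bla HEK293T cells: 6 hr settling, then 16 hr compound at 37C, then LiveBLAzer substrate 2 h at RT before fluorescence reading.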

[6] = molecular target: Estrogen receptor beta (Homo sapiens) (UniProt Q92731); test: qHTS assay to identify small molecule antagonists of the estrogen receptor beta (ER-beta) signaling pathway (AID 1259378; active = well fitted inhibition curve with a large enough effect in the signal ratio in the repeat runs, not every such curve was filed as active; the % refers to the signal ratio; note: potency is the fitted concentration of half-maximal effect)
Summary of the method: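 Antagonist mode: compounds added to beta-lactamase reporter HEK293T ER-beta-UAS cells stimulated with E2 (1nM final), 16 hr at 37C. LiveBLAzer B/G FRET substrate, 2 hours room temperature, fluorescence read-out.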

[7] = qHTS assay to identify small molecule agonists of the androgen receptor (AR) signaling pathway in the presence of an antagonist - cell viability counter screen (AID 1259379); note: nearly all actives have a fitted effect of over 25% in size; note: potency is the fitted concentration of half-maximal effect
Summary of the method: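 In MDA-kb2 cells (human breast carcinoma, MMTV-luciferase), compounds at 15 concentrations plus 3.0uM nilutamide; 16 hr, 37C, 0% CO2; CellTiter-Fluor fluorescence read for viability.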

[8] = qHTS assay to identify small molecule agonists of the estrogen receptor beta (ER-beta) signaling pathway - cell viability counter screen (AID 1259380); note: nearly all actives have a fitted effect of over 30% in size; note: potency is the fitted concentration of half-maximal effect
Summary of the method: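 Viability of ER-beta-UAS-bla HEK293T cells was determined by CellTiter-Glo luminescence following 16 hr treatment with test compounds at 37C.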

[9] = qHTS assay to identify small molecule antagonists of the estrogen receptor beta (ER-beta) signaling pathway - cell viability counter screen (AID 1259382);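 note: HEK293T cells carrying ER-beta-UAS-bla reporter stimulated with estradiol; series mostly up to about 92 µM; nearly all actives have a fitted effect of over 55% in size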
Summary of the method: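 Tox21 10K library tested in qHTS format on ER-beta-bla HEK293T cells stimulated with 1nM E2; 16 hr treatment at 37C. Same-well CellTiter-Glo luminescence served as the cell viability measure.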

[10] = qHTS assay to identify small molecule agonists or antagonists of the thyroid stimulating hormone receptor (TSHR) signaling pathway - wild type cell line counter screen (AID 1259384; calls by dose curve; note: potency is the fitted concentration of half-maximal effect)
Summary of the method: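 Counter screen in untransfected Hek293: compounds (15-point titration, triplicate) plus phosphodiesterase inhibitor Ro20-1724 added after 18 h plating; 30 min RT. Intracellular cAMP via competitive d2/cryptate immunoassay, 1 h incubation.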

[11] = molecular target: Thyrotropin receptor (Homo sapiens) (UniProt P16473); test: qHTS assay to identify small molecule antagonists of the thyroid stimulating hormone receptor (TSHR) signaling pathway (AID 1259385; calls by dose curve; note: nearly all actives have a fitted effect of over 20% in size)
Summary of the method: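 Antagonist mode: compound-treated TSHR-expressing HEK293 cells were stimulated with 1.5 ng/mL TSH (final) in presence of Ro20-1724 for 30 min at RT. HTRF cAMP detection after 1 h; each compound tested at 15 concentrations, triplicate.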

[12] = qHTS assay to identify small molecule agonists of the estrogen receptor alpha (ER-alpha) signaling pathway in the presence of an antagonist - cell viability counter screen (AID 1259386);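 note: cells exposed to compounds for 22 h at 37 °C before the viability read; nearly all actives have a fitted effect of over 30% in size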; note: potency is the fitted concentration of half-maximal effect
Summary of the method: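 Fluorescent CellTiter-Fluor viability signal from VM7Luc4E2 cells, with the reagent added during the final hour of a 22hr compound exposure at 37C in the presence of 10.0nM ICI-182,780.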

[13] = qHTS assay to identify small molecule agonists of the sonic hedgehog signaling (Shh) pathway - cell viability counter screen (AID 1259366); note: nearly all actives have a fitted effect of over 50% in size; note: potency is the fitted concentration of half-maximal effect
Summary of the method: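 Compounds in DMSO were pin-transferred onto 3T3 Gli1-Luc cells that had settled 4hr; plates then stood 24hr at 37C and 5% CO2. One hour before the end, CellTiter-Fluor was added and fluorescence recorded.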

[14] = qHTS assay to identify small molecule antagonists of the sonic hedgehog signaling (Shh) pathway (AID 1259369; calls by dose curve; note: nearly all actives have a fitted effect of over 45% in size; note: potency is the fitted concentration of half-maximal effect)
Summary of the method: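 Screening used 3T3Gli1-Luc cells at 2,000 per well, compounds delivered in DMSO, and conditioned medium as agonist stimulus; plates incubated 24hr at 37 C and 5% CO2 before a 30min luciferase step.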

[15] = molecular target: Androgen receptor (Homo sapiens) (UniProt P10275); test: qHTS assay to identify small molecule agonists of the androgen receptor (AR) signaling pathway in the presence of an antagonist (AID 1259381; calls by dose curve; note: nearly all actives have a fitted effect of over 15% in size)
Summary of the method: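 Here, 15-concentration compound series were pin-transferred onto MDA-kb2 MMTV-luciferase cells already dosed with nilutamide (3.0uM final). After 16hr at 37C, ONE-Glo was added and luminescence read 30min later at room temperature.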

[16] = qHTS assay to identify small molecule agonists of the sonic hedgehog signaling (Shh) pathway (AID 1259368; calls by dose curve;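 note: NIH/3T3-derived 3T3Gli1-Luc cells carrying a stable Gli1-driven firefly luciferase reporter; series mostly up to about 92 µM; nearly all actives have a fitted effect of over 15% in size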)
Summary of the method: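 Luminescent signal was taken as a measure of Gli1-controlled luciferase expression in stably transfected NIH/3T3-derived cells that had been treated for 24 hr with compounds delivered in DMSO.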

[17] = molecular target: Estrogen receptor (Homo sapiens) (UniProt P03372); test: qHTS assay to identify small molecule agonists of the estrogen receptor alpha (ER-alpha) signaling pathway in the presence of an antagonist (AID 1259383; calls by dose curve; note: top concentration of the series differs between compounds; nearly all actives have a fitted effect of over 15% in size)
Summary of the method: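 In VM7Luc4E2 cells, 4,000 per well, compounds at 15 concentrations were co-incubated 22hr at 37C with 10.0nM final ICI-182,780. Luminescence from the stably transfected 4×ERE-luciferase reporter was recorded 30min after ONE-Glo addition.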

[18] = molecular target: Androgen receptor (Homo sapiens) (UniProt P10275); test: qHTS assay to identify small molecule antagonists of the androgen receptor (AR) signaling pathway using the MDA cell line in the presence of 0.5 nM R1881 (AID 1259243); note: potency is the fitted concentration of half-maximal effect; nearly all actives have a fitted effect of over 50% in size
Summary of the method: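 Inhibition of R1881 (0.5 nM final) induced reporter signal was measured in human MDA-kb2 cells; note the MMTV promoter also responds to GR. Exposure lasted 16 hr at 37C.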

[19] = molecular target: Estrogen receptor (Homo sapiens) (UniProt P03372); test: qHTS assay to identify small molecule antagonists of the estrogen receptor alpha (ER-alpha) signaling pathway using the BG1 cell line in the presence of 0.1 nM 17-beta-estradiol (AID 1259244); note: nearly all actives have a fitted effect of over 50% in size; note: potency is the fitted concentration of half-maximal effect
Summary of the method: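 Quantitative high-throughput screen in VM7Luc4E2 cells: compound plus 0.1 nM E2 (final), 22 h, 37C, 5% CO2; ONE-Glo added, 30 min room temperature, luminescence measured.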

[20] = qHTS assay to identify small molecule phospholipidosis (PLD) inducers (AID 1259344; active = well fitted curve in the direction sought with a large enough effect; an effect the other way counts as inactive or inconclusive)
Summary of the method: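 Phospholipidosis is scored by imaging LipidTOX-stained pits in HepG2 cells exposed to compound for 24 h at 37 C; pit counts and integrated intensities per well and per cell serve as outputs.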

Sequence of Estrogen receptor (Homo sapiens) (P03372 whole entry, looked up): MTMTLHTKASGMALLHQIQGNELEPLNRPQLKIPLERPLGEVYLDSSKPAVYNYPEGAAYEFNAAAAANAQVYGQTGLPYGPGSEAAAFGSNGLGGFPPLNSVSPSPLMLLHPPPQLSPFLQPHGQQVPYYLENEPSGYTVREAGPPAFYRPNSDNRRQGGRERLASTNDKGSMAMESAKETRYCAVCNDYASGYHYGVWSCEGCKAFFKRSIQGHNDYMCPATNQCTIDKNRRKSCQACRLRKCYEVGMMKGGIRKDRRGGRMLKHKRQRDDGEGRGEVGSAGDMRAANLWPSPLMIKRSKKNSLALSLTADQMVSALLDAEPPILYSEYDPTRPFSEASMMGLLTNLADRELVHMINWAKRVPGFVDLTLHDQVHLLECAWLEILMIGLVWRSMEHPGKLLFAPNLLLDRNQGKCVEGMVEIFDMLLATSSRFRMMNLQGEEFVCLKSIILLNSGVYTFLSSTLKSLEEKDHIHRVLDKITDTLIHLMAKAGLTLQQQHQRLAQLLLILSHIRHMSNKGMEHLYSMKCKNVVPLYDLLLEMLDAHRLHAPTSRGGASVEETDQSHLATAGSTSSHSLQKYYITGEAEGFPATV
Sequence of Estrogen receptor beta (Homo sapiens) (Q92731 whole entry, looked up): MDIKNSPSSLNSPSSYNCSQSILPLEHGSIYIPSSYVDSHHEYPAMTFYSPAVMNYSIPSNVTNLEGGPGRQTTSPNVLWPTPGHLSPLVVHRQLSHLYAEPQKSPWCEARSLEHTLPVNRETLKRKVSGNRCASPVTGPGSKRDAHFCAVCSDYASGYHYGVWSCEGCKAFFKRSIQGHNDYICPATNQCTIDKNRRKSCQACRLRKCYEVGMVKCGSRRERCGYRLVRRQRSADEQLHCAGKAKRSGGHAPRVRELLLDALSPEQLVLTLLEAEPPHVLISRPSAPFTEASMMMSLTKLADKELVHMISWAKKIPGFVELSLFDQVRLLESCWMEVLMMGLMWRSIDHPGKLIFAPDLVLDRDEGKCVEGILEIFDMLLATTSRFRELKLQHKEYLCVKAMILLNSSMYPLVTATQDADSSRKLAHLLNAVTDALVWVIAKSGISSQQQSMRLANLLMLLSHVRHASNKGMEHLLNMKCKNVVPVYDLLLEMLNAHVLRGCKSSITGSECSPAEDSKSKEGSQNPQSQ
Sequence of Thyrotropin receptor (Homo sapiens) (P16473 whole entry, looked up): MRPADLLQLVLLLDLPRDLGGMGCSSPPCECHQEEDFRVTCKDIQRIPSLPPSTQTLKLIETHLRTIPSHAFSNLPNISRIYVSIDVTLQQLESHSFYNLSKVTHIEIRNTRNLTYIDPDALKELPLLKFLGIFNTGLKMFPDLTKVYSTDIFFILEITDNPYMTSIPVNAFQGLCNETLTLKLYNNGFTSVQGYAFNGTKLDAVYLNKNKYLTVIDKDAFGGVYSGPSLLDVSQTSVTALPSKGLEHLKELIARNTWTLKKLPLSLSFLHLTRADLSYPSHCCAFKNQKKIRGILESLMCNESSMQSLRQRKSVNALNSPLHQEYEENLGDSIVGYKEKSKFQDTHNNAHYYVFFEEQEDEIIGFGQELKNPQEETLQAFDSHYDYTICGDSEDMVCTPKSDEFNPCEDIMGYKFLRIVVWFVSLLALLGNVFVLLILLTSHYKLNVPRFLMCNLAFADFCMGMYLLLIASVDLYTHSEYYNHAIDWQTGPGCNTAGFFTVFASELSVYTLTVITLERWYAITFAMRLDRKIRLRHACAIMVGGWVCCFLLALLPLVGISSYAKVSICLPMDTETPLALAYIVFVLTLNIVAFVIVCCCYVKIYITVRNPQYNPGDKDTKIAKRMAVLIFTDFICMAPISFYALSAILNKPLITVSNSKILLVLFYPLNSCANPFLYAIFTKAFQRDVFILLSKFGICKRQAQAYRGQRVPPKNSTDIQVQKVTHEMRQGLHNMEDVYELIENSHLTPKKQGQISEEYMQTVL
Sequence of Androgen receptor (Homo sapiens) (P10275 whole entry, looked up): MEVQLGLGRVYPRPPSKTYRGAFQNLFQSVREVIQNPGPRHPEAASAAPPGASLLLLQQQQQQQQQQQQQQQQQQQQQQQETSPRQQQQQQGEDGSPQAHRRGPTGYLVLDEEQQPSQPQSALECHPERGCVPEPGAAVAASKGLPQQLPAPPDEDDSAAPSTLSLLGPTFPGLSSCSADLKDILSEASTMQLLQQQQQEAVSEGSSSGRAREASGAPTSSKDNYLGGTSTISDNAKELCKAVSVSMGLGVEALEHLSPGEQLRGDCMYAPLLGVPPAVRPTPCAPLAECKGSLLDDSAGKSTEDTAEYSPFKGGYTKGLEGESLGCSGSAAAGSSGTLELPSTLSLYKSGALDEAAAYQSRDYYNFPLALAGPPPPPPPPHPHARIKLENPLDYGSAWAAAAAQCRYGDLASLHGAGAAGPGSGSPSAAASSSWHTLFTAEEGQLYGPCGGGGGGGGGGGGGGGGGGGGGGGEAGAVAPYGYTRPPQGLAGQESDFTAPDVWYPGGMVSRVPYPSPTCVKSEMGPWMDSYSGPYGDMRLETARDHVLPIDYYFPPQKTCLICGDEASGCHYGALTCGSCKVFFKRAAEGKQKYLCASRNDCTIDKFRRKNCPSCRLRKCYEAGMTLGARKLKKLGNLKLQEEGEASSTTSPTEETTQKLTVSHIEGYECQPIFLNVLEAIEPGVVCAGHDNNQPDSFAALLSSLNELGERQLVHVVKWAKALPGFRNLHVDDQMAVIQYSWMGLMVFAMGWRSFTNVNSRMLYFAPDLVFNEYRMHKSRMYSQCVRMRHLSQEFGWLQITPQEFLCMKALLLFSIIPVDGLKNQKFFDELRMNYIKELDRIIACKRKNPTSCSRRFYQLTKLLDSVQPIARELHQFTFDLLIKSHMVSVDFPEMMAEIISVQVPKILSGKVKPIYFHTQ

Row | SMILES | Potency [1] | Potency [2] | Potency [3] | Potency [4] | Potency [5] | Potency [6] | Potency [7] | Potency [8] | Potency [9] | Potency [10] | Potency [11] | Potency [12] | Potency [13] | Potency [14] | Potency [15] | outcome [16] | Potency [17] | Potency [18] | Potency [19] | Potency [20]
1 | Cc1ccc(N=Nc2c(O)c(C(=O)O)cc3ccccc23)c(S(=O)(=O)O)c1 | 11.8 µM (active) | inactive | inactive | 13.3 µM (active) | inactive | inactive | 23.6 µM (active) | inactive | inactive | inactive | inactive | 23.6 µM (active) | – | – | – | – | – | – | – | –
2 | COC(=O)c1ccc(I)cc1S(=O)(=O)NC(=O)Nc1nc(C)nc(OC)n1 | inactive | inactive | inactive | inactive | – | – | inactive | inactive | inactive | inactive | inactive | inactive | inactive | inactive | – | – | – | – | – | –
3 | Nc1ccc(N)c2c1C(=O)c1ccccc1C2=O | – | 21.7 µM (active) | 30.6 µM (active) | 10.9 µM (active) | – | inactive | 21.7 µM (active) | 7.7 µM (active) | – | – | – | 9.69 µM (active) | 21.7 µM (active) | – | inactive | – | – | – | – | –
4 | O=[N+]([O-])c1cccc(S(=O)(=O)O)c1 | – | inactive | inactive | inactive | inactive | 2.2 µM (active) | 62.1 µM (active) | 24.7 µM (active) | inactive | – | – | inactive | inactive | inactive | – | inactive | – | – | – | –
5 | C[Si](C)(CCCN)O[Si](C)(C)CCCN | inactive | inactive | – | inactive | – | – | inactive | inactive | inactive | inactive | inactive | inactive | inactive | – | – | inactive | inactive | – | – | –
6 | CCN(CC)c1ccc(C(=C2C=CC(=[N+](CC)CC)C=C2)c2cc(S(=O)(=O)O)ccc2S(=O)(=O)[O-])cc1 | – | 9.44 µM (active) | 11.9 µM (active) | – | inactive | inactive | 26.6 µM (active) | – | inactive | – | – | 23.7 µM (active) | – | 2.66 µM (active) | inactive | inactive | – | 7.5 µM (active) | – | –
7 | OCc1cc(C(O)CNCCCCCCOCCCCc2ccccc2)ccc1O (stereo unspecified) | – | – | inactive | 4.73 µM (active) | inactive | 16.8 µM (active) | 26.6 µM (active) | 21.1 µM (active) | – | 0.0009 µM (active) | inactive | 11.9 µM (active) | 3.76 µM (active) | 6.68 µM (active) | – | inactive | inactive | – | inactive | –
8 | Cc1nn(C)c(Oc2ccccc2)c1/C=N/OCc1ccc(C(=O)OC(C)(C)C)cc1 | – | inactive | inactive | inactive | – | – | 0.0306 µM (active) | inactive | inactive | inactive | – | 0.0863 µM (active) | inactive | 0.0273 µM (active) | inactive | inactive | inactive | 0.0273 µM (active) | 0.0122 µM (active) | –
9 | CCC(Cl)CCC(Cl)C(Cl)CC(Cl)C(Cl)C(Cl)CCl (stereo unspecified) | inactive | inactive | – | inactive | inactive | inactive | inactive | inactive | inactive | inactive | inactive | inactive | inactive | – | – | inactive | – | – | – | –
10 | CC/C=C\CCOC(=O)CC | inactive | inactive | – | inactive | – | – | inactive | inactive | inactive | inactive | inactive | inactive | inactive | inactive | – | inactive | – | – | – | –
11 | C=CC(=O)OCCOCCOC(=O)C=C | – | inactive | inactive | 27.4 µM (active) | – | – | 61.4 µM (active) | 24.4 µM (active) | – | inactive | inactive | – | 21.8 µM (active) | 4.88 µM (active) | – | inactive | inactive | – | – | –
12 | O=C(NCC1CN(c2ccc(N3CCOCC3=O)cc2)C(=O)O1)c1ccc(Cl)s1 (stereo unspecified) | inactive | – | inactive | inactive | inactive | inactive | inactive | – | – | inactive | inactive | inactive | inactive | inactive | – | inactive | inactive | – | – | –
13 | O=S(=O)(Oc1ccc(Cl)cc1)c1ccccc1 | inactive | – | inactive | inactive | inactive | inactive | inactive | inactive | inactive | inactive | inactive | inactive | inactive | inactive | – | inactive | inactive | – | – | –
14 | O=C(O)CC(=O)C(=O)O | inactive | – | inactive | – | – | – | inactive | inactive | inactive | inactive | inactive | – | inactive | 54.6 µM (active) | – | inactive | – | – | – | –
15 | OC(CN1CCC(Cc2ccc(F)cc2)CC1)c1ccc(Cl)cc1 (stereo unspecified) | – | inactive | inactive | inactive | inactive | inactive | – | inactive | inactive | – | – | inactive | inactive | 23.7 µM (active) | inactive | inactive | – | 29.8 µM (active) | – | inactive
16 | O=C(Nc1ccccc1)c1ccccc1O | – | 8.63 µM (active) | inactive | 61.1 µM (active) | inactive | – | 61.1 µM (active) | – | inactive | – | – | – | – | 54.5 µM (active) | inactive | inactive | – | – | inactive | –
17 | Nc1ccccc1S(=O)(=O)c1ccccc1 | inactive | inactive | – | inactive | – | – | inactive | inactive | inactive | inactive | inactive | inactive | inactive | – | – | inactive | – | – | – | –
18 | O=C(O)C1(C(=O)O)CCC1.[NH2-].[NH2-].[Pt+2] | inactive | inactive | – | inactive | – | inactive | inactive | inactive | inactive | inactive | inactive | inactive | inactive | inactive | – | inactive | inactive | – | – | –
19 | CC(=O)c1ccc2c(c1)N(CCCN1CCC(CCO)CC1)c1ccccc1S2 | – | inactive | inactive | – | inactive | 15 µM (active) | – | 26.6 µM (active) | – | – | – | – | 11.9 µM (active) | 11.9 µM (active) | – | inactive | inactive | – | inactive | inactive
